Results taken from PubChem BioAssay AID651791 (National Center for Advancing Translational Sciences (NCATS), 2012).
Inconclusive results are not listed. Calls come from the whole dose curve; as a rule, active = well fitted inhibition curve with a large enough effect; inconclusive = small, poorly fitted or top-dose-only effect; inactive = no such curve, though single readings can be large or run the other way.

Assay: InCell qHTS Assay for Inhibitors of the mTORC1 Signaling Pathway in MEF (Tsc2-/-, p53-/-) Cells: Hit Validation;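 note: phospho-S6 Ser235/236 signal normalized to propidium iodide cell count per well; nearly all actives have a fitted effect of over 75% in size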
Details: phospho-rpS6 immunofluorescence, 24 h; activity change, negative = inhibition: at 38.3 µM (top of the series)

| Compound | activity change, negative = inhibition |
| --- | --- |
| CCc1ccc(NC(=O)CSc2nccn2C2CCCC2)cc1 | -100% |
| COc1ccc(C(F)(F)F)cc1NC(=O)c1sc2nc(-c3cccs3)ccc2c1N | -11% |
| CCOC(=O)C1CCN(c2cc3c(cc2NC(=O)c2ccccc2Cl)n(C)c(=O)n3C)CC1 | -12.8% |
| COc1cc2c(cc1OC)n(CC(=O)c1ccc(F)cc1)c(=O)n1nc(CCn3nc(C)cc3C)nc21 | -100% |
| CSc1ccc(CCNC(=O)C(C)n2nc(C)c3sc4ccccc4c3c2=O)cc1 (stereo not given) | -100% |
